A selection: hits, their analogues and other compounds. The true share with any hit is near 2.6%.
Cruzain noTriton = blocks cruzain activity in detergent-free assay; purified cruzain, Z-FR-AMC fluorescence, no detergent; Potency, µM, hits mostly inhibitors; 2.3% of 200,000 active; AID 1476; further: nearly all actives have a fitted effect of over 40% in size
Target sequence (P25779 123-467 limits assumed): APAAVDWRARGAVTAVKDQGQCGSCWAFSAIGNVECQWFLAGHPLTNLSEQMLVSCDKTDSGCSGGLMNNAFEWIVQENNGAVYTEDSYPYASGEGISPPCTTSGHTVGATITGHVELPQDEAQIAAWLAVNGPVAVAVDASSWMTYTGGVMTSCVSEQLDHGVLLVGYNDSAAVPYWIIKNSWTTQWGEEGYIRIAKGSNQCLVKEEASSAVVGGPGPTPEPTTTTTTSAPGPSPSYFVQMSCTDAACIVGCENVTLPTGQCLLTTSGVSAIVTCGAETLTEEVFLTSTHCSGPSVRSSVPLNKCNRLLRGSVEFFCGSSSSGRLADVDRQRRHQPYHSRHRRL
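Detergent-free condition (0.00005% Triton X-100) in acetate buffer pH 5.5 with DTT. 1.5 nM enzyme and compound were pre-mixed 15 min, then 2 uM Z-FR-AMC substrate added; reaction progress from fluorescence change between first and third reads (60 s).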
Cruzain Triton = inhibitors of Trypanosoma cruzi cruzain with detergent | P25779 | purified cruzain, Z-FR-AMC fluorescence, 0.01% Triton | Potency, µM, actives largely listed as inhibitors | 0.43% of 200,000 active | AID 1478; further: nearly all actives have a fitted effect of over 40% in size
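15 min RT preincubation of 1.5 nM cruzain with compound, then 2 uM Z-FR-AMC added; kinetic AMC fluorescence, 60 s delta. Triton X-100 0.01%, pH 5.5.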
A number is an active result; i = inactive; ? = inconclusive; ! = not confirmed by another sample. The call rests on the fitted dose curve; in most records, active means well fitted curve in the direction sought with a large enough effect; inconclusive means small, poorly fitted or top-dose-only effect, or another doubt; inactive means no such curve, though single readings can be large; an effect the other way counts as inactive or inconclusive.

SMILES	Cruzain noTriton	Cruzain Triton
Cn1cc(S(=O)(=O)N2CCCCCC2)cc1C(=O)N1CCN(c2cccc(C(F)(F)F)c2)CC1	?	i
O=C(NCCc1ccc(F)cc1)C(=O)NCC(c1cccs1)S(=O)(=O)c1ccc(F)cc1 (stereo not drawn)	i	i
O=C(NC[C@H]1CCCCN1)c1cc(OCC(F)(F)F)ccc1OCC(F)(F)F	i	i
CCOC(=O)c1cc(-c2ccccc2)sc1NC(=O)CSc1nncs1	i	i
c1cc2c3c(cccc3c1)NC1(CCCCCC1)N2	12.6µM	i
Cc1ccccc1-n1nc(CO)c(C(=O)NCc2cccs2)n1	i	i
O=C(CSc1oc(-c2ccccc2)nc1S(=O)(=O)c1ccc(Br)cc1)c1ccccc1	12.6µM	i
CCOc1ccc(C2C(C#N)=C(N)SC(N)=C2C#N)cc1OCC	i	i
Cc1ccc(-n2nc(CO)c(C(=O)NCc3cccnc3)n2)cc1	i	i
Cc1ccc(Cn2c(=O)n(Cc3ccccc3Cl)c(=O)c3ccccc32)cc1	i	i
Cc1cc(C(=O)CN2C(=O)NC(c3ccccc3)(c3ccccc3)C2=O)c(C)n1Cc1ccco1	?	i
CCOC(=O)c1ccc(NC(=O)CCCc2nc(-c3ccccc3Cl)no2)cc1	i	i
COc1ccc2oc(-c3cccc(NC(=O)c4sc5c([N+](=O)[O-])cccc5c4Cl)c3)nc2c1	i	i
O=C(Nc1ccc([N+](=O)[O-])cc1Cl)c1cc(Cl)ccc1O	i	5.6µM!
Cc1cc2n(n1)CCC(=O)N2Cc1ccc(C(=O)Nc2ccc(F)cc2F)cc1	i	i
CCN(CC)C(=O)C1=C(C)Nc2nc3ccccc3n2C1c1ccc(Cl)cc1 (stereo not drawn)	i	i
CCCOc1ccc(-c2cccc(NS(=O)(=O)c3ccc(CC)cc3)c2)nn1	i	i
Cc1ccc(CNC(=O)C2CCN(S(=O)(=O)c3ccc4c(c3)oc(=O)n4C)CC2)cc1	i	i
COc1ccc(CCNC(=O)c2nc(SCc3ccccc3F)ncc2Cl)cc1OC	i	i
C=CCCC(=O)Nc1nc(C)c(-c2csc(Nc3cc(OC)ccc3OC)n2)s1	?	i
CCOC(=O)c1cc(-c2ccccc2)sc1NC(=O)CN1C(=O)NC(CC)(c2ccc(F)cc2)C1=O (stereo not drawn)	10µM	i
CC(C)(C)c1ccc(OCCSc2nc(-c3cccs3)nc3cc(=O)[nH]n23)cc1	i	i
COC(=O)c1c(-c2cccs2)csc1NC(=O)COc1ccc(C)cc1	i	i
CCOC(=O)c1oc2ccc(S(=O)(=O)n3nc(-c4ccc(Cl)cc4)cc3N)cc2c1C	12.6µM	i
COc1ccccc1C(=O)Nc1ccc(Oc2ncnc3sc(-c4ccccc4)cc23)cc1	6.3µM	i
SMILES	Cruzain noTriton	Cruzain Triton
Cc1sc(NC(=O)c2ccc(OCC(C)C)cc2)c(C(N)=O)c1-c1ccc(Cl)cc1Cl	10µM	?
Cc1ccc(NC(=O)CN(C)S(=O)(=O)c2ccc3c(c2)n(C)c(=O)c(=O)n3C)cc1C	i	i
Cc1nc2cncnc2n(C2CC2)c1=O	i	i
Cc1c(O)c(CN2CCCC2)cc2c3c(c(=O)oc12)CCC3	?	i
O=C(c1cc(C(=O)NCc2ccc(Cl)cc2)c(=O)n(Cc2ccc(Cl)cc2)c1)c1cc(F)ccc1O	16µM	i
COc1cc(NC(=O)N2CCC3(CC2)Nc2cc(F)ccc2-n2cccc23)cc(OC)c1OC	?	i
O=S1(=O)c2ccccc2N(Cc2cccc(F)c2)c2ccccc21	i	i
Cc1cccc(-c2nc(C)c(CCNC(=O)C(=O)Nc3ccc(C)c(C)c3)s2)c1	i	i
COc1cc(OC)cc(N2C(=O)CSC23C(=O)Nc2ccccc23)c1 (stereo not drawn)	i	i
COc1ccc(S(=O)(=O)c2c(C(=O)c3ccc(C)c(C)c3)cnc3ccc(C)cc23)cc1	12.6µM	i
COc1ccc2nc(NC(=O)c3ccc(-c4cccc([N+](=O)[O-])c4)o3)sc2c1	13µM	i
O=c1oc2c(CN3CCOCC3)c(O)c(Cl)cc2c2c1CCCC2	?	28µM
CCOc1ccc(-c2nn(-c3ccccc3)cc2/C=C2\SC(N)=NC2=O)cc1C	i	i
O=C(Nc1cccc2cccnc12)c1cccc2ccccc12	i	i
CCOC(=O)c1ccc(NC(=O)CC2C(=O)N(c3ccccc3)C(=O)N2C2CCCCC2)cc1 (stereo not drawn)	i	i
Cc1ccc(C(=O)c2oc3ccccc3c2NC(=O)c2cc(=O)c3ccccc3o2)cc1	i	i
Cc1cc2nc3c(=O)n(C)c(=O)n(C)c3nc2cc1N=CN(C)C	i	i
Cc1ccc(-c2cc3nc(-c4ccc(Br)cc4)cc(N)n3n2)cc1	31.6µM	i
Cc1ccc(CNC(=O)CCS(=O)(=O)c2cc3c4c(c2)CCN4C(=O)CC3)cc1	i	i
Cc1ccc(C)c(-n2nnc(-c3nc(-c4ccc(Cl)cc4)no3)c2N)c1	i	i
CCC(Oc1ccccc1)C(=O)Nc1ccc(S(=O)(=O)Nc2cnc3ccccc3n2)cc1 (stereo not drawn)	?	i
N#CC1=C(N)SC(N)=C(C#N)C1c1cccc(Oc2ccccc2)c1	25µM	i
COc1ccc(OC)c(NC(=O)CCc2c(C)nn(-c3ccc(N4CCCC4)nn3)c2C)c1	i	i
CCOC(=O)c1cccc(NC(=O)NC2COc3ccccc3C2)c1 (stereo not drawn)	i	i
COCCNC(=O)c1ccc2c(c1)N(Cc1cccc(Cl)c1)C(=O)c1ccccc1S2=O (stereo not drawn)	i	i
SMILES	Cruzain noTriton	Cruzain Triton
Cc1cc(C)c(NC(=O)Cn2c(=O)n(Cc3ccco3)c(=O)c3ccc(C(=O)NC4CCCC4)cc32)c(C)c1	?	i
N#Cc1ccc(-c2cccs2)nc1SCC(=O)Nc1cccc(C(F)(F)F)c1	20µM	i
Nn1cnnc1N/N=C\c1ccc(-c2ccccc2[N+](=O)[O-])o1	i	20µM
Cc1cc(C)cc(OCC(=O)Nc2ccc(N3CCN(C(=O)c4ccco4)CC3)cc2)c1	i	i
Cc1noc(C)c1-c1cncnc1N(C)Cc1ccco1	i	i
O=C(NCCC1=CCCCC1)c1ccc2c(c1)N(Cc1cccc(Cl)c1)C(=O)c1ccccc1S2=O (stereo not drawn)	13µM	i
CC(C)c1ccc(N2C(=O)NC(=O)/C(=C/c3cnc(-c4ccccc4)nc3)C2=O)cc1	i	i
COc1ccc(C2/C=C\CN(CC(C)C)CC(=O)N2Cc2cccc(F)c2)cc1 (stereo not drawn)	i	i
CCOC(=O)N1CCc2c(sc(NCc3ccc(OC)c(Br)c3)c2C(=O)Nc2cc(OC)ccc2OC)C1	?	i
CN1C(=O)C2(c3ccccc31)N(c1ccc(Br)cc1)C(=O)CS2(=O)=O (stereo not drawn)	10µM	i
CN(C)Cc1c(O)ccc2c3c(c(=O)oc12)CCCCC3	?	22µM
CC(=O)[C@H](CC(C)C)NC(=O)[C@@H](CC(C)C)NC(=O)[C@H](CC(C)C)NC(=O)OCc1ccccc1	0.013µM	0.0035µM
O=C(CSc1nc(=O)[nH]c2c1CCCC2)Nc1ccccc1C(F)(F)F	i	i
Cc1ccc(C)c(CN2C(=O)c3ccccc3S(=O)(=O)c3ccc(C(=O)NCCC4=CCCCC4)cc32)c1	32µM	i
CCc1cccc(NC(=O)Cn2c(=O)n(-c3ccccc3C)c(=O)c3c2c2cc(C)ccc2n3C)c1	i	i

Screening data as filed in PubChem.
